# From PubChem BioAssay (EPA / NIEHS)
# A structure can be active in one record and inactive in another. The source made the active and inactive calls. Rule for the calls, unless noted: active = hit-call score of the fitted dose curve at least 0.9, where 1 is the maximum; inactive = score below 0.9.
# Experiments:
# [1] = CCTE_Shafer_MEA_dev_per_burst_interspike_interval: CCTE's Neural Network Formation Assay for Burst Interspike Interval, Shafer Lab (AID 2284044);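 note: mean spike spacing inside bursts as AUC over recordings on days 5 7 9 12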;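 for AC50: potency for a decrease of within-burst interspike interval below DMSO level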
# Method in brief: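 Mean interspike interval within single-electrode bursts, averaged over bursting electrodes, from rat cortical cultures on MEA plates recorded on days 5, 7, 9 and 12. Continuous compound exposure from plating; trapezoidal AUC fitted downward relative to DMSO.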
# [2] = CCTE_Shafer_MEA_dev_burst_duration_mean: CCTE's Neural Network Formation Assay for Mean Burst Duration, Shafer Lab (AID 2284045);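 for AC50: curve fitted for loss meaning shorter burst duration than DMSO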
# Method in brief: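 Read-out: average first-to-last-spike interval within single-electrode bursts, averaged over bursting electrodes per well, then summarised as area under the curve across days 5, 7, 9 and 12. Developing rat cortical networks were exposed from day 0.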
# [3] = CCTE_Shafer_MEA_dev_interburst_interval_mean: CCTE's Neural Network Formation Assay for Mean Interburst Interval, Shafer Lab (AID 2284046);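 note: well-mean interburst interval of bursting electrodes as AUC over four recording days; curve fitted for decrease in interburst interval relative to DMSO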
# Method in brief: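 Network formation assay in primary rat cortical cultures, exposed from DIV 0 to 12. Mean interburst interval per well, integrated as AUC over four recordings.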
# [4] = CCTE_Shafer_MEA_dev_inter_network_spike_interval_mean: CCTE's Neural Network Formation Assay for Mean Inter-network Spike Interval, Shafer Lab (AID 2284047);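 for AC50: potency for a decrease in mean inter-network spike interval below DMSO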
# Method in brief: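 Compound was given at plating to primary rat cortical neurons and renewed with full medium changes on DIV 5 and 9. Extracellular activity was recorded on days 5, 7, 9, 12; AUC values were fitted for loss relative to DMSO control.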
# [5] = CCTE_Shafer_MEA_dev_network_spike_number: CCTE's Neural Network Formation Assay for Number of Network Spikes, Shafer Lab (AID 2284048);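 note: synchronized bursts across electrodes counted on days 5 7 9 12 and integrated as AUC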;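 for AC50: fit as a loss of signal meaning fewer network spikes than DMSO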
# Method in brief: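 Developing networks of primary rat cortical neurons are treated over 12 days starting at plating, with media and compound fully replaced on DIV 5 and 9. Network spike counts from four recording days are integrated as trapezoidal AUC.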
# [6] = CCTE_Shafer_MEA_dev_network_spike_peak: CCTE's Neural Network Formation Assay for Mean Number of Electrodes in Network Spike, Shafer Lab (AID 2284049);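 for AC50: fitted for loss of signal meaning fewer electrodes in network spikes than DMSO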
# Method in brief: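 Rat cortical primary culture, 1.5 x 10^5 cells/well, 48-well MEA (16 electrodes/well). Dosing day 0 through DIV 12, full media/compound exchange DIV 5, 9. AxIS adaptive spike detection; AUC over days 5/7/9/12; loss-of-signal vs DMSO.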
# [7] = tested on: DIO2 (gene 1734); assay: CCTE_GLTED_hDIO2: CCTE's human Deiodinase 2 (DIO2) Inhibition Assay, Great Lakes Toxicology and Ecology Division (GLTED) Lab (AID 2284050; active = hit-call score of the fitted dose curve at least 0.9, where 1 is the maximum)
# Method in brief: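 Cell-free human DIO2 incubated 3 h with chemical; liberated iodide quantified by Sandell-Kolthoff absorbance. Triplicate plates; loss of signal fitted vs DMSO.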
# [8] = CCTE_Shafer_MEA_dev_spike_duration_mean: CCTE's Neural Network Formation Assay for Mean Spike Duration, Shafer Lab (AID 2284051);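 note: mean network spike duration pooled as area under curve over DIV 5 to 12 recordings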;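 for AC50: potency for a decrease in mean network spike duration versus DMSO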
# Method in brief: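 With DMSO as baseline, loss of mean network spike duration was scored from extracellular recordings of rat cortical neurons on MEA plates. Exposure spanned plating to DIV 12; the four recording days were collapsed into one AUC value.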
# [9] = CCTE_Shafer_MEA_dev_network_spike_duration_std: CCTE's Neural Network Formation Assay for Standard Deviation of Network Spike Duration, Shafer Lab (AID 2284052);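 note: area under curve of spike duration SD across recording days 5 to 12; hits are decreases in network spike duration SD versus DMSO vehicle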
# Method in brief: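 Developing networks of rat cortical neurons were exposed over twelve days in vitro on 48-well MEA plates. Trapezoidal AUC of recordings (DIV 5–12) was analysed for signal loss relative to DMSO vehicle.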
# [10] = CCTE_Shafer_MEA_dev_per_network_spike_spike_number_mean: CCTE's Neural Network Formation Assay for Mean Number of Spikes in a Network Spike, Shafer Lab (AID 2284053);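 for AC50: fitted as decrease in spikes per network spike relative to DMSO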
# Method in brief: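 First, rat cortical cells (1.5 x 10^5/well) were seeded onto MEA wells; second, dosing began at plating and was refreshed on DIV 5 and 9; finally, network-spike spike counts across DIV 5–12 were summarized as AUC.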
compound,measurement,setting,value
O=C(O)C(F)(F)C(F)(F)C(F)(F)C(F)(F)C(F)(F)C(F)(F)C(F)(F)C(F)(F)C(F)(F)C(F)F,outcome,[1],inactive
same,outcome,[2],inactive
same,outcome,[3],inactive
same,outcome,[4],inactive
same,outcome,[5],inactive
same,outcome,[6],inactive
same,AC50,[7],59.3 µM (active)
same,outcome,[8],inactive
same,outcome,[9],inactive
same,outcome,[10],inactive
O=C(Cl)C(F)(F)C(F)(F)C(F)(F)C(F)(F)C(F)(F)C(F)(F)C(F)(F)C(F)(F)F,AC50,[7],69.4 µM (active)
O=C(O)C=C(C(F)(F)F)C(F)(F)F,outcome,[1],inactive
same,outcome,[2],inactive
same,outcome,[3],inactive
same,AC50,[4],15 µM (active)
same,outcome,[5],inactive
same,outcome,[6],inactive
same,outcome,[8],inactive
same,outcome,[9],inactive
same,outcome,[10],inactive
Cc1ccc(S(=O)(=O)OCC(F)(F)C(F)(F)C(F)(F)C(F)(F)C(F)(F)C(F)F)cc1,outcome,[1],inactive
same,outcome,[2],inactive
same,outcome,[3],inactive
same,outcome,[4],inactive
same,outcome,[5],inactive
same,outcome,[6],inactive
same,outcome,[8],inactive
same,outcome,[9],inactive
same,outcome,[10],inactive
CC(CCl)OP(=O)(OC(C)CCl)OC(C)CCl (stereo not drawn),outcome,[1],inactive
same,outcome,[2],inactive
same,outcome,[3],inactive
same,outcome,[4],inactive
same,outcome,[5],inactive
same,AC50,[6],50 µM (active)
same,outcome,[6],inactive
same,AC50,[8],50 µM (active)
same,outcome,[8],inactive
same,outcome,[9],inactive
same,AC50,[10],50 µM (active)
same,outcome,[10],inactive
O=C(O)C(F)(F)C(F)(F)C(F)(F)C(F)(F)C(F)(F)C(F)(F)C(F)(F)C(F)(F)C(F)(F)C(F)(F)C(F)(F)C(F)(F)F,AC50,[7],74.9 µM (active)
OC[C@@H](O)[C@@H](O)[C@H](O)[C@@H](O)CO,outcome,[1],inactive
same,outcome,[2],inactive
same,outcome,[3],inactive
same,outcome,[4],inactive
same,outcome,[5],inactive
same,outcome,[6],inactive
same,outcome,[8],inactive
same,outcome,[9],inactive
same,outcome,[10],inactive
FC(F)(F)C(F)(F)C(F)(F)C(F)(F)C(F)(F)CCI,outcome,[1],inactive
same,outcome,[2],inactive
same,outcome,[3],inactive
same,outcome,[4],inactive
same,outcome,[5],inactive
same,AC50,[6],22.3 µM (active)
same,AC50,[8],15 µM (active)
same,outcome,[9],inactive
same,AC50,[10],15 µM (active)
O=C(O)C(F)(F)C(F)(F)C(F)F,outcome,[1],inactive
same,outcome,[2],inactive
same,outcome,[3],inactive
same,outcome,[4],inactive
same,outcome,[5],inactive
same,outcome,[6],inactive
same,outcome,[8],inactive
same,outcome,[9],inactive
same,outcome,[10],inactive
FC(F)(F)C(F)(F)C(F)(F)C(F)(F)C(F)(F)C(F)(F)CC1CO1 (stereo not drawn),outcome,[1],inactive
same,outcome,[2],inactive
same,outcome,[3],inactive
same,outcome,[4],inactive
same,outcome,[5],inactive
same,outcome,[6],inactive
same,outcome,[8],inactive
same,outcome,[9],inactive
same,outcome,[10],inactive
O=P(O)(O)OCCC(F)(F)C(F)(F)C(F)(F)C(F)(F)C(F)(F)C(F)(F)F,outcome,[1],inactive
same,outcome,[2],inactive
same,outcome,[3],inactive
same,outcome,[4],inactive
same,outcome,[5],inactive
same,outcome,[6],inactive
same,outcome,[8],inactive
same,outcome,[9],inactive
same,outcome,[10],inactive
C=CC(=O)OCC(F)(F)C(F)(F)C(F)(F)C(F)(F)COC(=O)C=C,AC50,[1],4.18 µM (active)
same,AC50,[2],2.87 µM (active)
same,AC50,[3],4.2 µM (active)
same,outcome,[4],inactive
same,AC50,[5],2.28 µM (active)
same,AC50,[6],4.19 µM (active)
same,AC50,[7],12.8 µM (active)
same,AC50,[8],7.64 µM (active)
same,outcome,[9],inactive
same,AC50,[10],4.18 µM (active)
c1ccc(B(c2ccccc2)c2ccccc2)cc1,AC50,[7],57.7 µM (active)
CCN(Cc1cccc(S(=O)(=O)O)c1)c1ccc(C(=C2C=CC(=[N+](CC)Cc3cccc(S(=O)(=O)O)c3)C=C2)c2ccc(O)cc2S(=O)(=O)[O-])cc1,AC50,[7],48.5 µM (active)
OCC(F)(F)C(F)(F)C(F)(F)C(F)F,outcome,[1],inactive
same,outcome,[2],inactive
same,outcome,[3],inactive
same,outcome,[4],inactive
same,outcome,[5],inactive
same,outcome,[6],inactive
same,outcome,[8],inactive
same,outcome,[9],inactive
same,outcome,[10],inactive
NC(=O)C(F)(F)C(F)(F)C(F)(F)C(F)(F)F,outcome,[1],inactive
same,outcome,[2],inactive
same,outcome,[3],inactive
same,outcome,[4],inactive
same,outcome,[5],inactive
same,outcome,[6],inactive
same,outcome,[8],inactive
same,outcome,[9],inactive
same,outcome,[10],inactive
N=C(N)C(F)(F)C(F)(F)C(F)(F)C(F)(F)C(F)(F)C(F)(F)C(F)(F)F,outcome,[1],inactive
same,outcome,[2],inactive
same,outcome,[3],inactive
same,outcome,[4],inactive
same,outcome,[5],inactive
same,AC50,[6],26.8 µM (active)
same,outcome,[8],inactive
same,outcome,[9],inactive
same,outcome,[10],inactive
O=C(O)C(F)(F)C(F)(F)C(F)(F)F,outcome,[1],inactive
same,outcome,[2],inactive
same,outcome,[3],inactive
same,outcome,[4],inactive
same,outcome,[5],inactive
same,outcome,[6],inactive
same,outcome,[8],inactive
same,outcome,[9],inactive
same,outcome,[10],inactive
OCC(F)(F)C(F)(F)C(F)(F)F,outcome,[1],inactive
same,outcome,[2],inactive
same,outcome,[3],inactive
same,outcome,[4],inactive
same,outcome,[5],inactive
same,outcome,[6],inactive
same,outcome,[8],inactive
same,outcome,[9],inactive
same,outcome,[10],inactive
CC(C)(C)C(=O)CC(=O)C(F)(F)C(F)(F)C(F)(F)F,outcome,[1],inactive
same,outcome,[2],inactive
same,outcome,[3],inactive
same,outcome,[4],inactive
same,outcome,[5],inactive
same,AC50,[6],23.7 µM (active)
same,AC50,[8],26 µM (active)
same,outcome,[9],inactive
same,AC50,[10],25.3 µM (active)
OCC(F)(F)C(F)(F)C(F)(F)C(F)(F)C(F)(F)C(F)F,outcome,[1],inactive
same,outcome,[2],inactive
same,outcome,[3],inactive
same,outcome,[4],inactive
same,outcome,[5],inactive
same,outcome,[6],inactive
same,outcome,[8],inactive
same,outcome,[9],inactive
same,outcome,[10],inactive
O=C(O)C(F)(F)C(F)(F)C(F)(F)C(F)(F)C(F)(F)C(F)(F)C(F)(F)C(F)(F)Cl,outcome,[1],inactive
same,outcome,[2],inactive
same,outcome,[3],inactive
same,outcome,[4],inactive
same,outcome,[5],inactive
same,outcome,[6],inactive
same,AC50,[7],100 µM (active)
same,outcome,[8],inactive
same,outcome,[9],inactive
same,outcome,[10],inactive
O=S(=O)(OCC(F)F)C(F)(F)F,outcome,[1],inactive
same,outcome,[2],inactive
same,outcome,[3],inactive
same,outcome,[4],inactive
same,outcome,[5],inactive
same,outcome,[6],inactive
same,outcome,[8],inactive
same,outcome,[9],inactive
same,outcome,[10],inactive
OCCCC(F)(F)C(F)(F)C(F)(F)F,outcome,[1],inactive
same,outcome,[2],inactive
same,outcome,[3],inactive
same,outcome,[4],inactive
same,outcome,[5],inactive
same,outcome,[6],inactive
same,outcome,[8],inactive
same,outcome,[9],inactive
same,outcome,[10],inactive
O=S(=O)(OCCOC(F)(F)F)C(F)(F)F,outcome,[1],inactive
same,outcome,[2],inactive
same,outcome,[3],inactive
same,outcome,[4],inactive
same,outcome,[5],inactive
same,outcome,[6],inactive
same,outcome,[8],inactive
same,outcome,[9],inactive
same,outcome,[10],inactive
CC(Cc1ccc(O)c(O)c1)C(C)Cc1ccc(O)c(O)c1 (stereo not drawn),AC50,[7],19.3 µM (active)
FC(F)(F)C(F)(F)CNCC(F)(F)C(F)(F)F,outcome,[1],inactive
same,outcome,[2],inactive
same,outcome,[3],inactive
same,outcome,[4],inactive
same,outcome,[5],inactive
same,outcome,[6],inactive
same,outcome,[8],inactive
same,outcome,[9],inactive
same,outcome,[10],inactive
COC(=O)CCC(F)(F)C(F)(F)C(F)(F)C(F)(F)F,outcome,[1],inactive
same,outcome,[2],inactive
same,outcome,[3],inactive
same,outcome,[4],inactive
same,outcome,[5],inactive
same,outcome,[6],inactive
same,outcome,[8],inactive
same,outcome,[9],inactive
same,outcome,[10],inactive
